{"source": "PubChem BioAssay (NCATS)", "note": "The source made the active and inactive calls. No rule for the calls is given here. Potency is read from the fitted curve at half-maximal effect.", "data": [{"tested_on": "HIV-1 nucleocapsid protein NCp7 (binding to TG oligonucleotide)", "test": "HIV Nucleocapsid (AID 346);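 also: potency is for inhibitors that block NC binding and lower polarization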", "conditions": "HIV-1 NC / fluorescein-TGTGTGTG probe, fluorescence polarization", "summary_of_the_method": "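Fluorescence polarization readout: labelled TG4xF oligo (10 nM) with 100 nM nucleocapsid protein, high-salt (250mM NaCl) Hepes pH 7.5 buffer containing zinc and fresh reducing agents. Compounds added by pin tool; incubation 1 hr, room temperature.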", "values": [{"molecule": "O=C(c1cccc(F)c1)N1CCC2(CC1)CCN(C(c1ccccc1)c1ccccc1)CC2", "Potency": "> 20 µM (inactive)"}, {"molecule": "N#Cc1cccc(NC(=O)N2CCCC3(CCN(C(=O)c4cc(C(F)(F)F)cc(C(F)(F)F)c4)CC3)C2)c1", "Potency": "> 20 µM (inactive)"}, {"molecule": "O=c1c(-c2cc(F)cc(F)c2)nc2cnc(N3CCNCC3)nc2n1Cc1cccs1", "Potency": "> 20 µM (inactive)"}, {"molecule": "c1cncc(CNc2ncncc2-c2cccnc2)c1", "Potency": "> 20 µM (inactive)"}, {"molecule": "COc1ccc(C(=O)N2CCC3(CC2)CCN(c2ccncc2)CC3)cc1", "Potency": "> 20 µM (inactive)"}, {"molecule": "CN(C)c1ncnc2ccc(-c3ccccc3C#N)cc12", "Potency": "> 20 µM (inactive)"}, {"molecule": "Cc1cccc(CNc2ccnc(-c3ccccc3CN(C)C)n2)c1", "Potency": "> 20 µM (inactive)"}, {"molecule": "O=C(c1cc(C(F)(F)F)cc(C(F)(F)F)c1)N1CCC2(CCCN(c3ncccn3)C2)CC1", "Potency": "> 20 µM (inactive)"}, {"molecule": "O=C(c1cccc(F)c1)N1CCC[C@@]2(CCN(c3ccncc3)C2)C1", "Potency": "> 20 µM (inactive)"}, {"molecule": "CCNc1ncc2nc(C)c(=O)n(CCOC)c2n1", "Potency": "> 20 µM (inactive)"}, {"molecule": "COc1ccccc1CNc1ncncc1-c1cccnc1", "Potency": "> 20 µM (inactive)"}, {"molecule": "Cc1nc2cnc(N(C)C)nc2n(-c2ccccc2)c1=O", "Potency": "> 4 µM (inactive)"}, {"molecule": "O=c1c(CCc2ccccc2)nc2cncnc2n1Cc1ccc(F)cc1", "Potency": "> 20 µM (inactive)"}, {"molecule": "CCNc1ncc2nc(-c3cccc(C#N)c3)c(=O)n(CCC#N)c2n1", "Potency": "> 4 µM (inactive)"}, {"molecule": "O=C(Oc1ccccc1)N1CCC[C@@]2(CCN(c3ccccc3)C2)C1", "Potency": "> 20 µM (inactive)"}, {"molecule": "COc1ccccc1-c1cncnc1N1CCN(C)CC1", "Potency": "> 20 µM (inactive)"}, {"molecule": "N#Cc1ccc(CN2CC[C@@]3(CCCN(C(=O)c4cc(C(F)(F)F)cc(C(F)(F)F)c4)C3)C2)cc1", "Potency": "> 20 µM (inactive)"}, {"molecule": "COc1cccc(Cn2c(=O)c(-c3cccs3)nc3cncnc32)c1", "Potency": "> 20 µM (inactive)"}, {"molecule": "CN(Cc1ccco1)c1ccnc(-c2cccc(C#N)c2)n1", "Potency": "> 20 µM (inactive)"}, {"molecule": "O=c1c(CCc2ccccc2)nc2cnc(N3CCNCC3)nc2n1CCc1ccccc1", "Potency": "> 20 µM (inactive)"}, {"molecule": "COc1ccccc1-c1cncnc1Nc1ccccc1", "Potency": "> 20 µM (inactive)"}, {"molecule": "CS(=O)(=O)Nc1cccc(-c2nc(NCc3cccnc3)c3ccccc3n2)c1", "Potency": "> 20 µM (inactive)"}, {"molecule": "COc1ccccc1CNc1ncnc2ccc(-c3c(C)noc3C)cc12", "Potency": "> 20 µM (inactive)"}, {"molecule": "O=c1c(-c2cccs2)nc2cnc(N3CCNCC3)nc2n1-c1ccccc1", "Potency": "12.2 µM (inactive)"}, {"molecule": "COCCn1c(=O)c(-c2cccs2)nc2cnc(Nc3ccccc3)nc21", "Potency": "> 20 µM (inactive)"}, {"molecule": "O=C(Nc1ccccc1)N1CC[C@@]2(CCCN(C(=O)c3ccncc3)C2)C1", "Potency": "> 20 µM (inactive)"}, {"molecule": "O=C(c1cc(C(F)(F)F)cc(C(F)(F)F)c1)N1CCC2(CC1)CCN(c1ccccc1)CC2", "Potency": "> 20 µM (inactive)"}, {"molecule": "FC(F)(F)c1ccccc1-c1nc(NC2CCNCC2)c2ccccc2n1", "Potency": "> 20 µM (inactive)"}, {"molecule": "CN(C)C(=O)c1ccc(-c2nc(-n3ccnc3)c3ccccc3n2)cc1", "Potency": "> 20 µM (inactive)"}, {"molecule": "O=c1cnc2cnc(N3CCOCC3)nc2n1C[C@H]1CCCO1", "Potency": "> 20 µM (inactive)"}, {"molecule": "COc1ccc(-c2nc3cnc(N4CCN(C)CC4)nc3n(CCc3ccccc3)c2=O)cc1", "Potency": "> 20 µM (inactive)"}, {"molecule": "O=c1c(-c2ccc(F)cc2)nc2cnc(N3CCNCC3)nc2n1-c1ccccc1", "Potency": "> 20 µM (inactive)"}, {"molecule": "Cc1noc(C)c1C(=O)N1CCC[C@@]2(CCN(Cc3cc(C(F)(F)F)cc(C(F)(F)F)c3)C2)C1", "Potency": "> 20 µM (inactive)"}, {"molecule": "N#Cc1ccccc1-c1ccc2ncnc(NCc3cccs3)c2c1", "Potency": "> 20 µM (inactive)"}, {"molecule": "CNc1ncncc1-c1ccc(C(=O)N(C)C)cc1", "Potency": "> 20 µM (inactive)"}, {"molecule": "COCCn1c(=O)c(-c2ccc(OC)cc2)nc2cnc(OCc3ccccc3)nc21", "Potency": "> 20 µM (inactive)"}, {"molecule": "O=C(c1ccco1)N1CCC[C@@]2(CCN(c3ncccn3)C2)C1", "Potency": "> 20 µM (inactive)"}, {"molecule": "COc1ccc(C(=O)N2CCC3(CC2)CN(c2ccc(-c4ccccc4)cc2)C3)cc1", "Potency": "> 20 µM (inactive)"}, {"molecule": "O=C(c1cc(C(F)(F)F)cc(C(F)(F)F)c1)N1CCC[C@@]2(CCN(c3ccccn3)C2)C1", "Potency": "> 20 µM (inactive)"}, {"molecule": "COc1ccccc1CN1CCC2(CC1)CCN(C(=O)c1ccco1)CC2", "Potency": "> 20 µM (inactive)"}]}]}
